An excerpt weighted towards active compounds, which were near 6.7% of everything screened.
Anthrax LF prot – anthrax lethal factor protease inhibition | multiplex microsphere protease cleavage assay, LF | inhibition, % at 10 µM | 0.12% of 360,000 active | AID 588501; further: plate controls were buffer without enzyme for full effect and enzyme alone for no effect
Target sequence (P15917 whole entry, looked up): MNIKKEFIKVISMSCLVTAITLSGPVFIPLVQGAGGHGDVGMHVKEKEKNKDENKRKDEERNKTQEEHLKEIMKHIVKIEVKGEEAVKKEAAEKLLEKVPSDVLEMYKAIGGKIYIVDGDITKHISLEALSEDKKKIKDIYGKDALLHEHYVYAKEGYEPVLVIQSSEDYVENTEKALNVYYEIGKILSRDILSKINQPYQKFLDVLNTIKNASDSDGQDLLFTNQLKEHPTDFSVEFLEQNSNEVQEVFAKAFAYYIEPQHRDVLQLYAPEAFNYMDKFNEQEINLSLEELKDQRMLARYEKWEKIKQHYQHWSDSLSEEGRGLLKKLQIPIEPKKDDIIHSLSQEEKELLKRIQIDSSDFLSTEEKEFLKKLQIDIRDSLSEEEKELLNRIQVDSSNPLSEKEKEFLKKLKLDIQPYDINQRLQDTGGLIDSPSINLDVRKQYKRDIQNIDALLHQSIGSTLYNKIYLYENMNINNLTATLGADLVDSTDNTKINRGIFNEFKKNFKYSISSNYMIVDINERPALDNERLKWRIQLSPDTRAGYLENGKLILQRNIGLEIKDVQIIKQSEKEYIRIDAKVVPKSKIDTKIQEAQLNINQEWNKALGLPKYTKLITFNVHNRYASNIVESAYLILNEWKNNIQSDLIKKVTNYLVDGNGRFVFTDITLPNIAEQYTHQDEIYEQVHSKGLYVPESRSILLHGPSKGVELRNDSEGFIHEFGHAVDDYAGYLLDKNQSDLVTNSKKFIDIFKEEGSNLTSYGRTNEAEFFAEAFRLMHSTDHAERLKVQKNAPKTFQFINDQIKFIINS
BoNT-F LC inh – BoNT F light chain protease inhibition | Multiplex microsphere protease cleavage assay, flow cytometry | inhibition, % at 10 µM | 0.22% of 360,000 active | AID 588497; in the data active means inhibition above about 35%, passing the limit was not always enough; further: plate controls were buffer without enzyme for full effect and enzyme alone for no effect
BoNT-A LC inh2 – inhibitors of Botulinum neurotoxin A light chain protease | multiplex microsphere protease substrate cleavage, flow cytometry | inhibition, % at 10 µM | 0.17% of 360,000 active; further: plate controls were buffer without enzyme for full effect and enzyme alone for no effect
FBA Mtb inh – inhibits M. tuberculosis FBA enzyme; P9WQA3; purified M. tuberculosis FBA, fluorescence read-out; inhibition, % at 1 µM; 2.3% of 360,000 active; in the data active means inhibition above about 27%;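 further: 0% = vehicle and 100% = reference inhibitor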
Autofluor counter – compound fluorescence in toxin protease inhibitor counterscreen; fluorescence intensity (concentration not given with the values); AID 624483; compound autofluorescence counterscreen, microsphere flow cytometry; hits give high values; 3.1% of 360,000 active; in the data active means fluorescence intensity above about 16000
GDH-TPI inh – inhibits GDH-TPI coupling enzymes, artifact for Mtb FBA screen; GDH-TPI coupled enzyme counterscreen, NADH absorbance; inhibition, % at 4.8 µM; 1.2% of 360,000 active; in the data active means inhibition above about 30%;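 further: 0% = DMSO wells and 100% = wells lacking the enzyme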
* = called active by the depositor. Unless noted, no stated cut-off is given here; in the data, active means inhibition above about 30%; inconclusive means no clear call, values can overlap the other calls; inactive means below that.

For O=C(NCc1ccccc1)c1ccccc1OCC(=O)N1CCCCC1 the results were Anthrax LF prot -2.1, BoNT-F LC inh -2.2, BoNT-A LC inh2 -0.9, FBA Mtb inh -2.9, Autofluor counter 22260* and GDH-TPI inh 12.1.
`Oc1ccc(/C=N/NC(=S)Nc2cccnc2)c(O)c1O` gave Anthrax LF prot -6.3, BoNT-F LC inh -6.1, BoNT-A LC inh2 -3.4, FBA Mtb inh -8.8, Autofluor counter 4137 and GDH-TPI inh 37.0*.
`CCCc1nc2ccc(Br)cn2c1Cc1ccccc1OC` gave Anthrax LF prot -9.1, BoNT-F LC inh -24.9, BoNT-A LC inh2 3.6, FBA Mtb inh -1.4 and Autofluor counter 7632.
`N#Cc1ccc(N2CCCNCC2)nc1` gave Anthrax LF prot -2.6, BoNT-F LC inh -6.2, BoNT-A LC inh2 -2.6, FBA Mtb inh 1.4, Autofluor counter 2996 and GDH-TPI inh 4.0.
Cc1ccc(NC(=O)N/C=C/c2ccco2)cc1C was read as Anthrax LF prot 1.7, BoNT-F LC inh -2.0, BoNT-A LC inh2 inconclusive, FBA Mtb inh -2.7, Autofluor counter 21513* and GDH-TPI inh -13.6.
Screening O=C(Oc1ccc2c(c1)OCO2)c1cc2c(s1)CCC2 returned Anthrax LF prot -0.6, BoNT-F LC inh 53.7*, BoNT-A LC inh2 2.1, FBA Mtb inh 3.4, Autofluor counter 3933 and GDH-TPI inh 1.9.
For O=C(Cn1cccc1)N1CCc2ccccc21 the results were Anthrax LF prot -3.9, BoNT-F LC inh -9.7, BoNT-A LC inh2 -4.5, FBA Mtb inh 2.3, Autofluor counter 17880* and GDH-TPI inh 2.5.
For COc1cccc(-n2c(-c3ccco3)nc3nc4ccccc4nc32)c1 the results were Anthrax LF prot 1.5, BoNT-F LC inh 3.5, BoNT-A LC inh2 2.3, FBA Mtb inh 7.1, Autofluor counter 2788 and GDH-TPI inh 10.4.
For CCOC(=O)CSc1nc(N)c(C#N)c(CC(C)C)c1C#N the results were Anthrax LF prot -1.5, BoNT-F LC inh 0.8, BoNT-A LC inh2 inconclusive, FBA Mtb inh 2.4, Autofluor counter 21729* and GDH-TPI inh 15.5.
`Cc1c(NC(=S)N/N=C/c2cc([N+](=O)[O-])ccc2O)c(=O)n(-c2ccccc2)n1C` gave Anthrax LF prot -6.4, BoNT-F LC inh -3.5, BoNT-A LC inh2 -0.3, FBA Mtb inh -10.8, Autofluor counter 4184 and GDH-TPI inh 49.4*.
Screening COc1ccc(NC(=O)C(C)N2c3cccc4cccc(c34)S2(=O)=O)cc1 (stereo not drawn) returned Anthrax LF prot -1.2, BoNT-F LC inh -0.6, BoNT-A LC inh2 2.4, FBA Mtb inh 1.8, Autofluor counter 22225* and GDH-TPI inh 5.6.
For O=C(CNCC1CCCO1)Nc1ccccc1N1CCOCC1 (stereo not drawn) the results were Anthrax LF prot -0.2, BoNT-F LC inh 1.2, BoNT-A LC inh2 1.1, FBA Mtb inh 1.0, Autofluor counter 22897* and GDH-TPI inh 14.9.
Screening O=C(O)c1cccc(NS(=O)(=O)c2ccc3c(c2)OCCCO3)c1 returned Anthrax LF prot 2.0, BoNT-F LC inh -1.5, BoNT-A LC inh2 0.0, FBA Mtb inh -0.9, Autofluor counter 4190 and GDH-TPI inh -2.5.
Screening CCCCc1c(-c2ccccc2OC)ncn1CCc1ccc(OC)cc1 returned Anthrax LF prot 1.8, BoNT-F LC inh -1.7, BoNT-A LC inh2 0.1 and Autofluor counter 5586.
For CCCc1cc(=O)oc2cc(OCC(=O)NCCN3CCOCC3)c(Cl)cc12 the results were Anthrax LF prot 0.2, BoNT-F LC inh 1.4, BoNT-A LC inh2 -0.2, FBA Mtb inh 16.4, Autofluor counter 3761 and GDH-TPI inh 32.7*.
`O=C(NNS(=O)(=O)c1ccccc1)c1cccc([N+](=O)[O-])c1` gave Anthrax LF prot -2.6, BoNT-F LC inh inconclusive, BoNT-A LC inh2 3.7, FBA Mtb inh -0.5, Autofluor counter 3130 and GDH-TPI inh 5.2.
COc1ccc(/C=N/Nc2ncc(C(F)(F)F)cc2Cl)cc1OC was read as Anthrax LF prot 0.6, BoNT-F LC inh -1.5, BoNT-A LC inh2 -0.7, FBA Mtb inh 5.7, Autofluor counter 2383 and GDH-TPI inh 41.3*.
`CC(C)CCNC(=O)c1cn(CC(C)C)c(=O)c2c1c1ccccc1n2C` gave Anthrax LF prot 5.0, BoNT-F LC inh 14.6, BoNT-A LC inh2 -1.1, FBA Mtb inh 2.1, Autofluor counter 3498 and GDH-TPI inh 4.1.

High-throughput results: PubChem BioAssay, several laboratories
